From PubChem BioAssay (Tox21) come the findings set out here.

Values joined by “and” are separate entries in the source; they are usually repeats but may differ in a detail not shown here. Identical values can stand only once. Results filed as inconclusive are left out. A call without a number means that no potency is given here. More than one record can exist for a structure, and the calls need not agree. Active and inactive are the calls of the source. The call rests on the fitted dose curve; in most records, active means well fitted cell-killing curve with a large enough effect in the repeat runs; inconclusive means weak or mixed curves, or effect the other way; inactive means no such curve, though single readings can be large or run the other way.
Potency means the concentration at half of the fitted maximal effect.

The test can be described thus: qHTS assay to identify small molecule antagonists of the retinoid-related orphan receptor gamma (ROR-gamma) signaling pathway - cell viability counter screen (AID 1159520). Further: nearly all actives have a fitted effect of over 50% in size. As to conditions: Tet-on RORgamma CHO cells viability, ATP luminescence, 16 h; series mostly up to 92.4 µM. The text has this: U.S. Tox21 Program National Center for Advancing Translational Sciences [NCATS] NIH Chemical Genomics Center [NCGC] U.S. Environmental Protection Agency [EPA] National Institutes of Environmental Health Sciences [NIEHS] National Toxicology Program [NTP] U.S. Food and Drug Administration [FDA] Tox21 Assay Overview: Nuclear steroid hormone receptors are involved in many biological processes including inflammatory responses, cell proliferation, and apoptosis. Environmental factors or compounds disrupting these nuclear receptor pathways and gene expression may promote susceptibility to immunotoxicants and autoimmune diseases. One important group of these expression factors are the retinoid-related orphan receptors. To assess compounds that may interfere with the retinoid-related orphan receptor gamma (ROR-gamma) transcription factor, a cell-based luciferase assay was used. The CHO cell-based assay utilizes a TET-inducible ROR expression factor and ROR response element-LUC reporter gene. Reporter gene activity was induced using Doxycycline Hyclate and measured after 16 hr incubation. Tet-on ROR gamma CHO cells were used to screen against the Tox21 10K compound library for cytotoxicity by measuring the viability of the cells based on the quantitation of the ATP.
Tox21 Assay Protocol Summary: Tet-on ROR gamma CHO cells were dispensed at 1,000 cells in 4 uL of culture medium per well into white wall/solid bottom 1536-well plates using a Multidrop Combi (Thermo Scientific, Waltham, MA) dispenser. Following incubation at 37 C and 5% CO2 for 4 hr, 23 nL of compounds dissolved in DMSO, positive controls or DMSO only were transferred by a Pintool station (Kalypsys, San Diego, CA) and after 2 hr incubation at 37 C, one ul of 1 uM (final concentration) of Doxycycline Hyclate was added to all the wells by using a Flying Reagent Dispenser (FRD) (Aurora Discovery, San Diego, CA). After 16 hr incubation at 37 C and 5% CO2, 5 uL of CellTiter-Glo reagent (Promega Corporation, Madison, WI) was added to each assay plate using FRD. After 30 min incubation at room temperature, luminescence was quantified on a ViewLux plate reader (Perkin Elmer, Waltham, MA).
For orientation: In qHTS, concentration-response curves come from the screen itself.
In the case of `CCCCCCCCCCCCCOP(=O)(O)O`, the Potency result was “inactive”. In the case of `CC(C)=CC1CC(C)CCO1` (stereo not given), the Potency entry is “inactive”.

In the case of `CC(COC(=O)c1ccccc1)OC(=O)c1ccccc1` (stereo not given), the Potency entry is “inactive”. Still for that read-out and setting: the value for `CN(Cc1cc(Br)cc(Br)c1N)C1CCCCC1` was “inactive”; that for `Cc1cncc(C)c1` was “inactive”; that for `O=C1NCCN1CCN1CCC(c2cn(-c3ccc(F)cc3)c3ccc(Cl)cc23)CC1` was “inactive”. For the compound `CO[C@H]1C=CO[C@@]2(C)Oc3c(C)c(O)c4c(O)c(cc(O)c4c3C2=O)NC(=O)/C(C)=C\C=C/[C@H](C)[C@H](O)[C@@H](C)[C@@H](O)[C@@H](C)[C@H](OC(C)=O)[C@@H]1C`, the Potency entry was “inactive”.

Turning to `CCCCCCCC/C=C/CCCOC(C)=O`, the Potency entry is “inactive”. On the same count and under the same terms, the value for `CCN(CC)CCNc1ccc(CO)c2sc3ccccc3c(=O)c12` was “inactive”; that for `C=C(C)C(=O)OCCC[Si](Cl)(Cl)Cl` was “inactive”; that for `CC(=O)C=O` was “inactive”. For `COc1ccccc1C=O`, the Potency entry is “inactive”. For `COc1cc(C(C)C)c2c(c1)S(=O)(=O)N(COc1cc(=O)n3cccc(OCCN4CCCCC4)c3n1)C2=O`, the activity, negative = cytotoxicity was -0.0922% [at 19 µM] (inactive). `CCCCCCCCCCCCCC[n+]1ccccc1`: the Potency was 61.1 µM (active).

With `CCc1ccc(O)c(C(C)(C)C)c1`, the Potency result is “inactive”.

Regarding `S=P(N1CC1)(N1CC1)N1CC1`, the Potency result was “inactive”.

With `COc1ccc(-n2nc(CCC(=O)N(C)O)cc2-c2ccc(Cl)cc2)cc1`, the Potency entry was “inactive”. Same read-out and setting: the value for `CCCCCCCCCC(=O)N(C)C` was “inactive”; that for `C1CC(COCC2CO2)CCC1COCC1CO1` (stereo not given) was “inactive”; that for `CC1=C(/C=C/C(C)=C/C=C/C(C)=C/C(=O)Nc2ccc(O)cc2)C(C)(C)CCC1` was 31.4 µM (active) and 13.3 µM (active).

Turning to `CCCC(C)CCC(C)=O` (stereo not given), the Potency result was “inactive”. On the same count and under the same terms, the value for `Cc1oc(-c2ccccc2)nc1CCOc1ccc(C[C@H](Nc2ccccc2C(=O)c2ccccc2)C(=O)O)cc1` was 61.1 µM (active); that for `COc1cc(C(=O)NS(=O)(=O)c2ccccc2C)ccc1Cc1cn(C)c2ccc(NC(=O)OC3CCCC3)cc12` was “inactive”.

Take `O=CC1CC1`: the Potency entry was “inactive”. Same read-out and setting: the value for `C[C@]12CC[C@H]3C(=CCc4cc(O)ccc43)[C@@H]1CCC2=O` was “inactive”. Same read-out and setting: the value for `O=C(O)CCCCCCC(=O)O` was “inactive”; that for `CC1(C)C(=O)N(Br)C(=O)N1Br` was “inactive”.

As to `Oc1cc2ccccc2cc1O`, the Potency result was “inactive”. Still for that read-out and setting: the value for `C=C(C)CCCC` was “inactive”; that for `CSc1ccc2c(c1)N(CCC1CCCCN1C)c1ccccc1S2` (stereo not given) was 48.4 µM (active) and inactive; that for `C=CCCCCCCC=C` was “inactive”. On the same count and under the same terms, the value for `CCOC(/C=C(\C)CCC=C(C)C)OCC` was “inactive”. Take `C=C/C=C/C=C/CCCCC`: the activity, negative = cytotoxicity is -9.56% [at 19 µM] (inactive).

For the compound `N[C@@H](CSSC[C@H](N)C(=O)O)C(=O)O`, the activity, negative = cytotoxicity is 0.408% [at 0.349 µM] (inactive).

As for `CC1=CP(=O)(c2ccccc2)CC1` (stereo not given), the Potency entry is “inactive”. Consider `CCC(=O)OCCc1ccccc1`, for which the Potency result is “inactive”.

For `O=C(O)CCn1c2c(c3ccccc31)C[C@H](NS(=O)(=O)c1ccc(F)cc1)CC2`, the Potency result is “inactive”.

`CC(C)c1ccccc1N`: the Potency entry is “inactive”. On the same count and under the same terms, the value for `CCOC(OCC)C(=O)c1ccccc1` was “inactive”; that for `CN1[C@@H]2CC[C@@H]1CC(OC(=O)C(CO)c1ccccc1)C2` (stereo not given in full) was “inactive”.
